Calls of active or inactive are those of the source.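 The calls were made as follows, unless noted: active = inhibition at or above 50% relative to wild type and mutant plate controls; inactive = inhibition below 50%.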
What was measured:
[1] = inhibitors of TNFa-induced NFkB p65 translocation, primary screen, imaging, HUVEC, MLSMR starter and 10KST1 sets (AID 438;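 active = inhibition above 20% together with a positive visual image hit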;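 also: compound added about 3h40 before a 20 min TNFalpha stimulation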;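 as to inhibition: signal is the nuclear over cytoplasmic p65 intensity ratio per well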); conditions: HUVEC TNFa-induced p65 nuclear translocation; cell count: measured here: nuclei count (cytotoxicity indicator), at 2.08 µM; inhibition: at 2 µM, stronger effect = higher value, 0% TNFa-plus-vehicle, 100% no-TNFa wells
[2] = inhibitors of mutant huntingtin aggregation, primary screen, imaging, exon1htt(103Q)mCFP cells, high-content imaging (AID 483;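 active = visual image review flags a hit and inhibition of aggregation exceeds 20%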;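 also: compound exposure lasted 3 days before fixation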;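 as to nuclei count: percent of the per-plate median nuclei count of sample wells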); conditions: exon1htt(103Q)mCFP cell line, aggregate imaging, at 2 µM; inhibition of aggregation: stronger effect = higher value; nuclei count: measured here: cell count, toxicity
[3] = inhibitors of E-selectin induction by TNFa, primary screen, imaging, HUVEC, immunofluorescence, MLSMR starter and 10KST1 sets (AID 487;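 active = visually confirmed hit in the image check and inhibition above 20%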;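 as to inhibition: signal is fraction of cell area covered by stained E-selectin grains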;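 as to nuclei count: 100% = median nuclei count of all wells on the same plate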); conditions: HUVEC TNFalpha-induced E-selectin immunofluorescence imaging, at 2 µM; inhibition: stronger effect = higher value; nuclei count: measured here: cell number, toxicity
[4] = DUSP6 inhibitors restoring Erk phosphorylation by chemical complementation, primary imaging in DUSP6-transfected HeLa (AID 609;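 active = compounds giving at least 50% inhibition in the cell-based MKP-3 phosphatase rescue imaging test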;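 as to inhibition: phospho-Erk level distribution per well compared with pooled transfected vehicle control wells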); conditions: HeLa MKP-3 transfected, phospho-Erk imaging KS statistic, at 10 µM, cells stimulated with TPA for 15 min
[5] = target: Dual specificity protein phosphatase 6 (Homo sapiens) (UniProt Q16828); experiment: as above; conditions: HeLa MKP-3 transfected, phospho-Erk imaging KS statistic; at 10 µM; stronger effect = higher value; cells stimulated with TPA for 15 min
Chain of Dual specificity protein phosphatase 6 (Homo sapiens) (Q16828 whole entry, looked up): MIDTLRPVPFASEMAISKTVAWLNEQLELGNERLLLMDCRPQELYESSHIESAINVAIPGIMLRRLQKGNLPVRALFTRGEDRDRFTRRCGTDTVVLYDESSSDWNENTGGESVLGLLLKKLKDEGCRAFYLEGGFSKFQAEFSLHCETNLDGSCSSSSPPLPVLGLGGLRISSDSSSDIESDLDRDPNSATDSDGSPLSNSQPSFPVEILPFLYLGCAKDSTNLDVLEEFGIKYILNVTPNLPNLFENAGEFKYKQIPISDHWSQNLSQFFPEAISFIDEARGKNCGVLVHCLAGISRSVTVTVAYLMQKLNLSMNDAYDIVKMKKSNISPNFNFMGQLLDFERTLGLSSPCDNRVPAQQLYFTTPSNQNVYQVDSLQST

[6] = target: Voltage-gated potassium channel subunit beta-2 (Rattus norvegicus) (UniProt P62483); experiment: KvBeta enzyme negative modulators, primary screen, biochemical, NADPH fluorescence (AID 622;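 active = fluorescence slope higher than the sample average by over 3 SD, cut at about -0.22 in these data, passing the limit was not always enough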;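 also: slope of raw intensity against log time taken from 70 to 1610 s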); conditions: recombinant KvBeta, 4-cyanobenzaldehyde reduction, at 10 µM, stronger effect = higher value
Chain of Voltage-gated potassium channel subunit beta-2 (Rattus norvegicus) (P62483 whole entry, looked up): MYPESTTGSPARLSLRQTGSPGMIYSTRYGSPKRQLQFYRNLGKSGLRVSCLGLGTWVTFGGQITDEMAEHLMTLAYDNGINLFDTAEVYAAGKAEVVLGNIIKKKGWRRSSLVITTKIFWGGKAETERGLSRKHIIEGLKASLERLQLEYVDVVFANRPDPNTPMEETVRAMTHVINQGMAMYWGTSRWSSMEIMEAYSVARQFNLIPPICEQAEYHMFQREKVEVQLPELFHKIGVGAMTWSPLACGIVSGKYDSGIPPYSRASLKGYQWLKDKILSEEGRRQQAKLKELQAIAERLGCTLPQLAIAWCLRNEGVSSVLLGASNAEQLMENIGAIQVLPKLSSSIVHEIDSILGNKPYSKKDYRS

[7] = target: Voltage-gated potassium channel subunit beta-2 (Rattus norvegicus) (UniProt P62483); experiment: KvBeta positive modulators, primary screen, biochemical, NADPH fluorescence (AID 623;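 active = NADPH fluorescence slope more negative than the mean of all samples by about 3 SD, 99.7% confidence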;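 also: fluorescence intensity change per second fitted from 20 to 320 s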); conditions: Recombinant KvBeta, NADPH fluorescence decrease slope, 10 min; at 10 µM; stronger effect = lower value
[8] = target: Muscarinic acetylcholine receptor M4 (Homo sapiens) (UniProt P08173); experiment: compounds altering M4/GIRK thallium flux, either direction, primary screen, M4 allosteric agonist project, cell-based, HEK293 M4/GIRK, BTC-AM (AID 625;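 active = fluorescence slope after compound addition differing from the mean of all tested samples at 99.7% confidence, mostly higher but some lower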;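 also: thallium influx through GIRK channels coupled to M4 in HEK293 cells with BTC-AM dye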); conditions: at 10 µM, actives lie on both sides
Chain of Muscarinic acetylcholine receptor M4 (Homo sapiens) (P08173 whole entry, looked up): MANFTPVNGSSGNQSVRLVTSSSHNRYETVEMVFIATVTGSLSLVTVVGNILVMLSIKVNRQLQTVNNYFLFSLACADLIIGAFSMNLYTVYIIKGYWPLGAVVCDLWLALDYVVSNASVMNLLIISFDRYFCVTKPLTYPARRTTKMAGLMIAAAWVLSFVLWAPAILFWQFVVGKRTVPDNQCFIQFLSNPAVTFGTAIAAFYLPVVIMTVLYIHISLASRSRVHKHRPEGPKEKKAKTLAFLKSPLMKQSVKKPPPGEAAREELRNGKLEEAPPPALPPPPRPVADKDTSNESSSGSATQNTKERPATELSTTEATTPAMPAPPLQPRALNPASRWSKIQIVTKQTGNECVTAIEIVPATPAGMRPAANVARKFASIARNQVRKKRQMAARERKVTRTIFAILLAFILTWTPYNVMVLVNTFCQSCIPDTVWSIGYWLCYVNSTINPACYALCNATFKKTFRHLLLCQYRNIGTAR

[9] = inhibitors of larval lipid processing in zebrafish, primary screen, whole organism, PED6 fluorescence, gall bladder and intestine (AID 686;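 active = a full or partial loss of lipid-probe fluorescence in the fish gall bladder, intestine or both, judged by eye; inactive = no fluorescence loss, or compound toxic to the fish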;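 also: larvae 5 to 7 days old with five fish per well; signal comes from phospholipase A2 cleavage of quenched PED6 carried via bile; overnight exposure to compound and PED6 before scoring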); conditions: Zebrafish larvae PED6 lipid processing, fluorescence scoring; screened at 20 µM (by protocol)
[10] = inhibitors of Chlamydomonas gravitaxis, primary screen, whole organism, Chlamydomonas reinhardtii, WT vs cilia-less mutant, absorbance, 96-well (AID 463189); conditions: OD600 absorbance, 2 days, at 10 µM, stronger effect = higher value;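 also: 0% = wild type cc124 cells in DMSO and 100% = ciliumless bld1 mutant cells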
[11] = inhibitors of Sendai virus-induced IRF3 signaling, primary screen, TLR/RLR signaling modifier project, cell-based, Sendai virus stimulus, luciferase, 10K MLSCN set (AID 602276;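 active = inhibition at or above 50% at 10 µM; inactive = inhibition below 50%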;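 also: firefly luciferase from ISG56 promoter only with Renilla not read in this screen; 0% = Sendai virus plus DMSO and 100% = medium plus DMSO without virus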); conditions: HEK293 RL24 IRF3 luciferase reporter, at 10 µM, stronger effect = higher value
[12] = inhibitors of poly I:C-induced TLR3 signaling, primary screen, cell-based, poly I:C stimulus, luciferase, 10K MLSCN set (AID 602277;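 active = inhibition of the reporter signal at or above 50%; inactive = inhibition below 50%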); conditions: HEK293-TLR3 RL24 IRF3 luciferase reporter, at 10 µM, stronger effect = higher value
[13] = measured here: cell density z-score
[14] = measured here: nuclear c-Myc green intensity z-score
[15] = measured here: nuclear pErk red intensity z-score, stronger effect = higher value

Compound | cell count [1] | inhibition [1] | inhibition of aggregation [2] | nuclei count [2] [%] | inhibition [3] | nuclei count [3] [%] | z-score [4, 13] | z-score [4, 14] | z-score [4, 15] | inhibition [5] | fluorescence slope [6] | NADPH fluorescence slope [7] | fluorescence slope [8] | outcome [9] | inhibition [10] | inhibition [11] | inhibition [12]
CCN1CCc2c(C#N)c(N3CCCCC3)nc(NCc3ccccc3)c2C1 | 466 | -4.8% (inactive) | 16.8% (inactive) | 89.7 | -51.6% (inactive) | 112 | 1.27 | -1.37 | -1.11 | 16.5% (inactive) | -0.472 (inactive) | -3.9e-05 (inactive) | 0.00484 (inactive) | inactive | 23.7% (inactive) | 14.7% (inactive) | 31.2% (inactive)
CC(=O)c1c(OCC(=O)O)ccc2c(C)cc(=O)oc12 | 717 | 0.3% (inactive) | 10.5% (inactive) | 97.8 | -27.6% (inactive) | 126 | -0.71 | 0.597 | -0.576 | 5.95% (inactive) | -0.455 (inactive) | -6.6e-05 (inactive) | 0.00563 (inactive) | inactive | 19.8% (inactive) | 16.9% (inactive) | 17.3% (inactive)
COc1ccc2c(c1)n([O-])c1c([n+]2=O)CCC1 | 640 | -4.7% (inactive) | -32.6% (inactive) | 113 | -56.2% (inactive) | 108 | -0.812 | 2.02 | -1.59 | 3.49% (inactive) | -0.367 (inactive) | -3.5e-05 (inactive) | 0.00434 (inactive) | inactive | -9.94% (inactive) | -10.3% (inactive) | 99.2% (active)
Cc1ccc2[nH]c3c(N4CCOCC4)ncnc3c2c1 | 599 | -3.9% (inactive) | 18.9% (inactive) | 82.9 | -12.3% (inactive) | 152 | -1.33 | 0.984 | 0.577 | -1.98% (inactive) | -0.16 (inactive) | -2.2e-05 (inactive) | 0.00605 (inactive) | inactive | -1.47% (inactive) | -15.5% (inactive) | -85.9% (inactive)
COc1ccccc1C1C(C#N)=C(N)Oc2cc(C)n(Cc3ccccn3)c(=O)c21 (configuration not stated) | 679 | -2.4% (inactive) | 12% (inactive) | 99.3 | -46.2% (inactive) | 122 | 0.97 | -0.155 | -0.154 | 0.671% (inactive) | -0.453 (inactive) | -3.2e-05 (inactive) | 0.00473 (inactive) | inactive | 7.42% (inactive) | -7.32% (inactive) | 4.86% (inactive)
CCOC(=O)c1ccc(CC2S/C(=C(\C#N)C(C)=O)NC2=O)cc1 (configuration not stated) | 508 | -6.4% (inactive) | -13.4% (inactive) | 100 | -87.6% (inactive) | 145 | 1.03 | -0.573 | 0.337 | 13.4% (inactive) | -0.384 (inactive) | -4.5e-05 (inactive) | 0.00533 (inactive) | inactive | 13.1% (inactive) | 6.73% (inactive) | -11.5% (inactive)
O=C(NCCN1CCCCC1)c1ccc(=O)oc1 | 586 | -3% (inactive) | -8.2% (inactive) | 90.9 | -0.3% (inactive) | 130 | 0.13 | 0.819 | -0.401 | 4.37% (inactive) | -0.482 (inactive) | -5.1e-05 (inactive) | 0.00918 (inactive) | inactive | -5.06% (inactive) | 3.93% (inactive) | 3.77% (inactive)
COc1ccc(CCn2c(=N)c(C(=O)NCc3ccco3)cc3c(=O)n4ccccc4nc32)cc1 | 496 | -4.9% (inactive) | -10% (inactive) | 94.4 | -63.3% (inactive) | 108 | 0.843 | 0.0165 | -1.15 | 24.3% (inactive) | -0.516 (inactive) | -1.6e-05 (inactive) | 0.00166 (active) | inactive | -7.81% (inactive) | 5.21% (inactive) | 17.8% (inactive)
COc1ccc2c(c1)[nH]c1c(=O)n(CC3CCCO3)cnc12 (configuration not stated) | 702 | -0.4% (inactive) | 5.9% (inactive) | 73.4 | -39.2% (inactive) | 133 | 1.51 | -0.546 | -1.36 | -2.91% (inactive) | -0.423 (inactive) | -4.3e-05 (inactive) | 0.00561 (inactive) | inactive | 0.053% (inactive) | -17.6% (inactive) | -27.5% (inactive)
c1ccc(CN2CCN(c3ncnc4c3[nH]c3ccccc34)CC2)cc1 | 599 | -13.1% (inactive) | 10.3% (inactive) | 94.4 | -47.4% (inactive) | 137 | 0.378 | -1.18 | -0.208 | 13.4% (inactive) | -0.381 (inactive) | -2.8e-05 (inactive) | 0.00594 (inactive) | active; weak signal in intestine only | 21.2% (inactive) | 1.57% (inactive) | -46.7% (inactive)
CCc1nc2sc3c(c2c(=O)o1)CCCC3 | 736 | -8.2% (inactive) | -11.4% (inactive) | 104 | -32.9% (inactive) | 130 | -0.371 | -1.28 | 1.35 | -2.07% (inactive) | -0.413 (inactive) | -5.4e-05 (inactive) | 0.00552 (inactive) | inactive | 8.78% (inactive) | 23% (inactive) | 35.5% (inactive)
CCCCCn1c2nc3ccccc3nc2c2c(=O)n(CC(C)C)cnc21 | 641 | -4.1% (inactive) | 14.3% (inactive) | 105 | -73.9% (inactive) | 130 | -0.357 | 2.75 | 1.53 | 15% (inactive) | -0.429 (inactive) | -4.4e-05 (inactive) | 0.00475 (inactive) | inactive | 16.4% (inactive) | 19.4% (inactive) | 19.9% (inactive)
Clc1ccc(-n2ncc3c(NCCCn4ccnc4)ncnc32)cc1 | 618 | -10.7% (inactive) | -16.9% (inactive) | 105 | -41.4% (inactive) | 129 | -0.368 | 0.856 | 1.02 | 1.42% (inactive) | -0.386 (inactive) | -5.7e-05 (inactive) | 0.00622 (inactive) | inactive | -3.19% (inactive) | -0.733% (inactive) | -33.8% (inactive)
Cc1nc2sc(C#N)c(N)c2c2c1CCCC2 | 603 | 0.2% (inactive) | -143% (inactive) | 3.6 | 0.2% (inactive) | 96.3 | -2.36 | 2.17 | -1.05 | 9.07% (inactive) | -0.0248 (active) | -1e-05 (inactive) | 0.00523 (inactive) | inactive | 3.68% (inactive) | -2.92% (inactive) | -41.1% (inactive)
COc1ccc(C(=O)NCCCCCC(=O)O)cc1OC | 687 | -15.7% (inactive) | 12.2% (inactive) | 93 | -46.5% (inactive) | 119 | -0.456 | -0.271 | 0.551 | 18.9% (inactive) | -0.427 (inactive) | -3.8e-05 (inactive) | 0.00503 (inactive) | inactive | 32.7% (inactive) | 3.62% (inactive) | 12.3% (inactive)
CCOC(=O)CC(C#N)c1cn(C)c2ccccc12 (configuration not stated) | 657 | -0.6% (inactive) | 2.2% (inactive) | 104 | 8.5% (inactive) | 135 | -1.04 | 0.465 | 0.369 | -7.28% (inactive) | -0.46 (inactive) | -3.8e-05 (inactive) | 0.00661 (inactive) | inactive | 13.1% (inactive) | 21.5% (inactive) | 28.2% (inactive)
Cc1ccc(/C=N/n2nnnc2N)o1 | 674 | -1.3% (inactive) | 3.9% (inactive) | 132 | -8.1% (inactive) | 133 | 0.152 | -0.504 | 0.0866 | 1.04% (inactive) | -0.487 (inactive) | -2.1e-05 (inactive) | 0.00641 (inactive) | inactive | 5.51% (inactive) | -2.49% (inactive) | 3.55% (inactive)
N#C/C(C(=O)NCc1ccco1)=C1/SC(Cc2ccc(F)cc2)C(=O)N1c1ccccc1 (configuration not stated) | 598 | 4.7% (inactive) | -63.4% (inactive) | 75.6 | -13.2% (inactive) | 108 | 0.348 | 0.139 | 0.51 | -2.09% (inactive) | -0.437 (inactive) | -2.8e-05 (inactive) | 0.00419 (inactive) | inactive; toxic | -7.54% (inactive) | 11.5% (inactive) | 20.4% (inactive)
CC(=O)C1=C(O)C(=O)N(c2ccc(C(=O)O)cc2)C1c1ccccc1 (configuration not stated) | 669 | 4.5% (inactive) | 10.3% (inactive) | 101 | -53.3% (inactive) | 112 | 1.33 | -0.568 | -0.179 | 2.46% (inactive) | -0.428 (inactive) | -5.9e-06 (inactive) | 0.00575 (inactive) | inactive | -2.45% (inactive) | 16.8% (inactive) | 17.1% (inactive)
CC(C)(C)NCc1cc2ccccc2[nH]c1=O | 585 | 4.5% (inactive) | -3.4% (inactive) | 102 | -165% (inactive) | 146 | -1.28 | 1.15 | 0.508 | 16.8% (inactive) | -0.451 (inactive) | -4.7e-05 (inactive) | 0.00463 (inactive) | inactive | 3.94% (inactive) | 12.2% (inactive) | 18.4% (inactive)
COC(=O)C(NC(C)=O)(Nc1nc2ccc(S(C)(=O)=O)cc2s1)C(F)(F)F (configuration not stated) | 473 | -7.9% (inactive) | 3.4% (inactive) | 102 | -30.1% (inactive) | 97.4 | -0.876 | 0.631 | 0.313 | 7.42% (inactive) | -0.51 (inactive) | -1e-05 (inactive) | 0.00507 (inactive) | inactive | -13% (inactive) | -0.421% (inactive) | 13.8% (inactive)

Reference: PubChem BioAssay
